# Data from PubChem BioAssay (Tox21).
# Values joined by “and” are separate entries in the source; they are usually repeats but may differ in a detail not shown here. Equal entries are not always repeated. Records with an inconclusive call do not appear. Entries that show only a call come without a potency. Some compounds were tested as several samples or in several runs, with calls that do not always agree. Active and inactive are the calls of the source. Unless noted, calls come from the whole dose curve; as a rule, active = well fitted curve in the direction sought with a large enough effect in the repeat runs; inconclusive = weak or mixed curves; inactive = no such curve, though single readings can be large; an effect the other way counts as inactive or inconclusive.
# Columns and labels:
# [1] = qHTS assay to identify small molecule antagonists of the estrogen receptor alpha (ER-alpha) signaling pathway using the BG1 cell line in the presence of 0.1 nM 17-beta-estradiol - cell viability counter screen (AID 1259241); note: nearly all actives have a fitted effect of over 40% in size; note: potency is the fitted concentration of half-maximal effect
# Outline: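 Cytotoxicity counter-screen: live-cell protease activity measured by fluorescence (30 min reagent step) in the same wells. Cells were VM7Luc4E2 with endogenous ER-alpha and ERE-driven luciferase, treated 22 hr at 37C alongside 0.1 nM 17beta-estradiol final.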
# [2] = target: Estrogen receptor (Homo sapiens) (UniProt P03372); assay: qHTS assay to identify small molecule antagonists of the estrogen receptor alpha (ER-alpha) signaling pathway using the BG1 cell line in the presence of 0.1 nM 17-beta-estradiol (AID 1259244); note: nearly all actives have a fitted effect of over 50% in size; note: potency is the fitted concentration of half-maximal effect
# Outline: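 Seeding of stripped-serum-adapted VM7Luc4E2 cells, 24 h attachment, compound transfer, then 0.1 nM final 17beta-estradiol; after 22 h incubation, ONE-Glo reagent and luminescence reading.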
# [3] = qHTS assay to identify small molecule HDAC inhibitors (AID 1259364);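 note: wild-type HCT-116 cells with endogenous class I/II HDAC activity; top concentration of the series differs between compounds; nearly all actives have a fitted effect of over 45% in size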
# Outline: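 After a 2 hr compound incubation (37C, 5% CO2), HCT-116 cells seeded at 1,500/well the day before received HDAC-Glo reagent; signal read as luminescence after 30 min at room temperature.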
# [4] = qHTS assay to identify small molecule agonists of the sonic hedgehog signaling (Shh) pathway - cell viability counter screen (AID 1259366); note: nearly all actives have a fitted effect of over 50% in size; note: potency is the fitted concentration of half-maximal effect
# Outline: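 Cytotoxicity counter screen: CellTiter-Fluor reagent added after 23 h compound exposure, then 1 h at 37C and fluorescence read. Cells were 3T3 Gli1-Luc, seeded 2,000 per well and dosed 4 h post-plating.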
# [5] = qHTS assay to identify small molecule agonists of the sonic hedgehog signaling (Shh) pathway (AID 1259368; calls by dose curve;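 note: NIH/3T3-derived 3T3Gli1-Luc cells carrying a stable Gli1-driven firefly luciferase reporter; series mostly up to about 92 µM; nearly all actives have a fitted effect of over 15% in size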)
# Outline: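 Stable NIH/3T3 Gli1-Luc reporter clone; 24 hr cpd exposure after a 4 hr settling period; luminescence endpoint.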
# [6] = qHTS assay to identify small molecule antagonists of the sonic hedgehog signaling (Shh) pathway (AID 1259369; calls by dose curve; note: nearly all actives have a fitted effect of over 45% in size; note: potency is the fitted concentration of half-maximal effect)
# Outline: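 Gli1 transcriptional reporter (firefly Luc) in NIH/3T3 background, conditioned-medium activated. 24hr exposure, luminescence endpoint.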
# [7] = qHTS assay to identify small molecule agonists of the androgen receptor (AR) signaling pathway in the presence of an antagonist - cell viability counter screen (AID 1259379); note: nearly all actives have a fitted effect of over 25% in size; note: potency is the fitted concentration of half-maximal effect
# Outline: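 Counter screen for cell viability run in parallel with the AR agonist-mode luciferase assay. MDA-kb2 cells were co-treated with nilutamide (3.0uM final) and compounds, then incubated 16 hr at 37C, and CellTiter-Fluor fluorescence was measured.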
# [8] = qHTS assay to identify small molecule agonists of the estrogen receptor beta (ER-beta) signaling pathway - cell viability counter screen (AID 1259380); note: nearly all actives have a fitted effect of over 30% in size; note: potency is the fitted concentration of half-maximal effect
# Outline: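 In this qHTS counter screen, HEK293T cells carrying an ER-beta/UAS beta-lactamase reporter, grown in 2% charcoal-stripped FBS, received compound for 16 hr; ATP-based CellTiter-Glo luminescence was then read after 30 min at room temperature.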
# [9] = target: Estrogen receptor (Homo sapiens) (UniProt P03372); assay: qHTS assay to identify small molecule agonists of the estrogen receptor alpha (ER-alpha) signaling pathway in the presence of an antagonist (AID 1259383; calls by dose curve; note: nearly all actives have a fitted effect of over 15% in size; note: potency is the fitted concentration of half-maximal effect; for activation: top concentration of the series differs between compounds)
# Outline: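 ER-alpha agonism measured under antagonist challenge: 10.0nM ICI-182,780 (final) plus compound, 15 concentrations, 22hr, VM7Luc4E2 ERE-luciferase cells. Read by luminescence.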
# [10] = qHTS assay to identify small molecule agonists or antagonists of the thyroid stimulating hormone receptor (TSHR) signaling pathway - wild type cell line counter screen (AID 1259384; calls by dose curve)
# Outline: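 Counter screen in untransfected Hek293: compounds (15-point titration, triplicate) plus phosphodiesterase inhibitor Ro20-1724 added after 18 h plating; 30 min RT. Intracellular cAMP via competitive d2/cryptate immunoassay, 1 h incubation.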
# [11] = qHTS assay to identify small molecule phospholipidosis (PLD) inducers (AID 1259344; active = well fitted curve in the direction sought with a large enough effect; an effect the other way counts as inactive or inconclusive)
# Outline: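 Accumulated phospholipid, stained red by LipidTOX during 24 h compound treatment of HepG2 cells at 37 C, is quantified from images as pit number and intensity, normalised per cell using Hoechst-stained nuclei.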
# [12] = qHTS assay to identify small molecule HDAC inhibitors - cell viability counter screen (AID 1259365); note: nearly all actives have a fitted effect of over 50% in size; note: potency is the fitted concentration of half-maximal effect
# Outline: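 CellTiter-Glo luminescence (30 min, room temperature) reported viability after a 2 h compound exposure at 37 C. Cells: wild-type HCT-116, 1,500 per well, seeded the night before.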
# [13] = qHTS assay to identify small molecule antagonists of the sonic hedgehog signaling (Shh) pathway - cell viability counter screen (AID 1259367); note: nearly all actives have a fitted effect of over 55% in size; note: potency is the fitted concentration of half-maximal effect
# Outline: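 CellTiter-Fluor signal in conditioned medium-stimulated 3T3 Gli1-Luc cells, 23 hr compound exposure, 37C.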
# [14] = qHTS assay to identify small molecule antagonists of the estrogen receptor beta (ER-beta) signaling pathway - cell viability counter screen (AID 1259382); note: nearly all actives have a fitted effect of over 55% in size; note: potency is the fitted concentration of half-maximal effect
# Outline: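 HEK293T ER-beta-UAS-bla, 2% charcoal-stripped FBS; compounds + 1nM E2 16 hr 37C; CellTiter-Glo luminescence, 30 min RT.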
# [15] = target: Estrogen receptor beta (Homo sapiens) (UniProt Q92731); assay: qHTS assay to identify small molecule agonists of the estrogen receptor beta (ER-beta) signaling pathway (AID 1259377; active = well fitted activation curve with a large enough effect in the signal ratio in the repeat runs, not every such curve was filed as active; the % refers to the signal ratio; note: potency is the fitted concentration of half-maximal effect)
# Outline: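 Ratiometric beta-lactamase FRET read-out came after 2 h substrate loading at room temperature. It followed 16 h compound treatment at 37C of GripTite HEK293T cells carrying a UAS-bla reporter, plated in 2% charcoal-stripped FBS medium.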
# [16] = target: Thyrotropin receptor (Homo sapiens) (UniProt P16473); assay: qHTS assay to identify small molecule antagonists of the thyroid stimulating hormone receptor (TSHR) signaling pathway (AID 1259385; calls by dose curve; note: nearly all actives have a fitted effect of over 20% in size)
# Outline: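 Antagonist mode: compound-treated TSHR-expressing HEK293 cells were stimulated with 1.5 ng/mL TSH (final) in presence of Ro20-1724 for 30 min at RT. HTRF cAMP detection after 1 h; each compound tested at 15 concentrations, triplicate.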
# [17] = target: Estrogen receptor beta (Homo sapiens) (UniProt Q92731); assay: qHTS assay to identify small molecule antagonists of the estrogen receptor beta (ER-beta) signaling pathway (AID 1259378; active = well fitted inhibition curve with a large enough effect in the signal ratio in the repeat runs, not every such curve was filed as active; the % refers to the signal ratio; note: potency is the fitted concentration of half-maximal effect)
# Outline: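 Antagonist mode: compounds added to beta-lactamase reporter HEK293T ER-beta-UAS cells stimulated with E2 (1nM final), 16 hr at 37C. LiveBLAzer B/G FRET substrate, 2 hours room temperature, fluorescence read-out.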
# [18] = target: Androgen receptor (Homo sapiens) (UniProt P10275); assay: qHTS assay to identify small molecule agonists of the androgen receptor (AR) signaling pathway in the presence of an antagonist (AID 1259381; calls by dose curve; note: nearly all actives have a fitted effect of over 15% in size)
# Outline: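 AR antagonist background: nilutamide 3.0uM final. Cell line: MDA-kb2, MMTV-driven luciferase, responsive to both AR and GR. Exposure 16hr, 37C, no CO2; ONE-Glo luminescence.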
# [19] = qHTS assay to identify small molecule antagonists of the androgen receptor (AR) signaling pathway using the MDA cell line in the presence of 0.5 nM R1881 - cell viability counter screen (AID 1259242); note: nearly all actives have a fitted effect of over 45% in size
# Outline: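 Human breast carcinoma MDA-kb2 cells, cultured without CO2, receive compounds alongside 0.5 nM (final) R1881 agonist. After 16 hr at 37C, viability is taken as live-cell protease signal.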
# [20] = target: Androgen receptor (Homo sapiens) (UniProt P10275); assay: qHTS assay to identify small molecule antagonists of the androgen receptor (AR) signaling pathway using the MDA cell line in the presence of 0.5 nM R1881 (AID 1259243); note: nearly all actives have a fitted effect of over 50% in size; note: potency is the fitted concentration of half-maximal effect
# Outline: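 Cells: MDA-kb2 (MMTV-luc). Stimulus: 0.5 nM R1881. Time: 16 hr, 37C, no CO2. Detection: ONE-Glo luminescence after 30 min at RT.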
# Sequence of Estrogen receptor beta (Homo sapiens) (Q92731 whole entry, looked up): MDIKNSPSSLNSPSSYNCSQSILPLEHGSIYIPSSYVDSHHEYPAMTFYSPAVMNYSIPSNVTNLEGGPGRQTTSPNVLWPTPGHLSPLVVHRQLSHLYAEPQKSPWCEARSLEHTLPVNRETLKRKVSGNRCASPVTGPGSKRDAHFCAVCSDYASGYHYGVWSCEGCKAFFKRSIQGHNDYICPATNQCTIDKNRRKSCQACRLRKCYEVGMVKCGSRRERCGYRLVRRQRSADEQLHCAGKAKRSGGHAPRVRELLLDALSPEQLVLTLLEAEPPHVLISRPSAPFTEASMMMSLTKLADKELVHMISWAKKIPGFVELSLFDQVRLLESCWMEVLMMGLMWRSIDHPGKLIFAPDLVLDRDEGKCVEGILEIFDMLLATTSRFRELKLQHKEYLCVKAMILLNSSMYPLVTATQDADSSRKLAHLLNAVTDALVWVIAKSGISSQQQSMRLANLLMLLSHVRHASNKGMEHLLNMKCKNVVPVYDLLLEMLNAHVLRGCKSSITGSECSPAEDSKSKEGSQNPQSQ
# Sequence of Thyrotropin receptor (Homo sapiens) (P16473 whole entry, looked up): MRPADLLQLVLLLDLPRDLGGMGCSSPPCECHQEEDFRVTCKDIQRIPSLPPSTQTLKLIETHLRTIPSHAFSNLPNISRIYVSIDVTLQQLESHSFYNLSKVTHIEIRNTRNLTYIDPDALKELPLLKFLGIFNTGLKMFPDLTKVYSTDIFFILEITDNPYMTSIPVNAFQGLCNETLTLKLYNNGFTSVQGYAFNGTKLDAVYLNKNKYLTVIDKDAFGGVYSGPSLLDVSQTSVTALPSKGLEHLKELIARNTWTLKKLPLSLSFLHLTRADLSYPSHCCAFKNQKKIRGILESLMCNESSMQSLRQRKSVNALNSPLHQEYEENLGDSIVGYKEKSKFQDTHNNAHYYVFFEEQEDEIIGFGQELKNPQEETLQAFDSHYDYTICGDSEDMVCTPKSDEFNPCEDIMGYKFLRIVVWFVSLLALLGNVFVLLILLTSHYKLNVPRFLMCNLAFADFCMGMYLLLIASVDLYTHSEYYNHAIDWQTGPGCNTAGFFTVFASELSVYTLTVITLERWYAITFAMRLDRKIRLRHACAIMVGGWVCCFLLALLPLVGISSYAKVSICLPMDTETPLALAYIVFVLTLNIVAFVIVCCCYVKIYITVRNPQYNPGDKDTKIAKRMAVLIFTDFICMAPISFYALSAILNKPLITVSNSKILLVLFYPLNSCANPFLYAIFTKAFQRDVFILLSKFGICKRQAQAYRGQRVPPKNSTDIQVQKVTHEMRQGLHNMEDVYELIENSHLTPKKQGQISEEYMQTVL
# Sequence of Androgen receptor (Homo sapiens) (P10275 whole entry, looked up): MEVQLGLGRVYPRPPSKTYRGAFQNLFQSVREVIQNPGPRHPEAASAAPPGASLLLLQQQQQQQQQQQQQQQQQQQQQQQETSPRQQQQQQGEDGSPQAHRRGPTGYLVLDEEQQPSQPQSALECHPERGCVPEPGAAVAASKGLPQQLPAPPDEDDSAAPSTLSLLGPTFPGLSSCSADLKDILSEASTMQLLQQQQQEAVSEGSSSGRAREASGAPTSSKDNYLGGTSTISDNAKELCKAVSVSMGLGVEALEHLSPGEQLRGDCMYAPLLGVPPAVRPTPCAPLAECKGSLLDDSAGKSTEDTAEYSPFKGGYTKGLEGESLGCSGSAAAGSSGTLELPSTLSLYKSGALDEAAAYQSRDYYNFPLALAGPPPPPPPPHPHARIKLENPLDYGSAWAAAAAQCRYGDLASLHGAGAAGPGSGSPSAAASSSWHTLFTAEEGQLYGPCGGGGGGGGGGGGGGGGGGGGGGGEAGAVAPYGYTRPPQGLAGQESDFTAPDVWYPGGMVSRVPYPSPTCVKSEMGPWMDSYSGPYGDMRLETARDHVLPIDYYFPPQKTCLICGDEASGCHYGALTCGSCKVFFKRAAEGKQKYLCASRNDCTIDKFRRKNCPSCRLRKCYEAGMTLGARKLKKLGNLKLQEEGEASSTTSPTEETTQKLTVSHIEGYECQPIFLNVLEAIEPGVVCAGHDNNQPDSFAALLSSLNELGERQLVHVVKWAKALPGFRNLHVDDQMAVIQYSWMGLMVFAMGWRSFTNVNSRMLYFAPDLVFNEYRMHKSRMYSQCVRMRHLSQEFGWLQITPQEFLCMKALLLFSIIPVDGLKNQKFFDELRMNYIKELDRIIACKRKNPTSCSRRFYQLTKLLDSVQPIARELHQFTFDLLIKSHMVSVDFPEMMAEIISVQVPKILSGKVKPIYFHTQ
# Sequence of Estrogen receptor (Homo sapiens) (P03372 whole entry, looked up): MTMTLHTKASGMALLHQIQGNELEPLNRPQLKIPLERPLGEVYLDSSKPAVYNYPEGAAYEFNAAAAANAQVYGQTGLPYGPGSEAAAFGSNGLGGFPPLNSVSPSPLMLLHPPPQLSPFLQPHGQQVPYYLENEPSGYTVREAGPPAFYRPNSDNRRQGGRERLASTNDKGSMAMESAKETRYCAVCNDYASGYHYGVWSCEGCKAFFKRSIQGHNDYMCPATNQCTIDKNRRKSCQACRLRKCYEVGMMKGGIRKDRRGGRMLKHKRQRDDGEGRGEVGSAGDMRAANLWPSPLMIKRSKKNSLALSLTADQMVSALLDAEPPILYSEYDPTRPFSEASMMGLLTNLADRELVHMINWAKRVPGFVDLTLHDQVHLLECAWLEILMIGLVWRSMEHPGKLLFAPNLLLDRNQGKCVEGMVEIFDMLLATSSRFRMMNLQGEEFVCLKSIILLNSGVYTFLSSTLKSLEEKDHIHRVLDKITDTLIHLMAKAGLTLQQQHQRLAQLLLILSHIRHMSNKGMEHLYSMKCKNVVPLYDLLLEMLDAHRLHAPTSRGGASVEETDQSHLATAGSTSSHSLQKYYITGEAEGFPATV
Structure (SMILES),Potency [1],Potency [2],Potency [3],Potency [4],Potency [5],Potency [6],Potency [7],Potency [8],Potency [9],outcome [10],Potency [11],Potency [12],Potency [13],Potency [14],Potency [15],Potency [16],Potency [17],Potency [18],Potency [19],Potency [20]
C=C(C)C(=O)OCC(O)COc1ccc(C(C)(C)c2ccc(OCC(O)COC(=O)C(=C)C)cc2)cc1 (configuration not stated),27.3 µM (active),21.7 µM (active),inactive,inactive,inactive,48.6 µM (active),30.6 µM (active),61.1 µM (active),inactive,inactive,–,–,–,–,–,–,–,–,–,–
COc1ccc(-c2ccc3cc(C(=O)O)ccc3c2)cc1C12CC3CC(CC(C3)C1)C2,inactive,–,inactive,–,inactive,inactive,–,–,inactive,inactive,inactive,inactive,inactive,inactive,–,–,–,–,–,–
O=C(OCC(COC(=O)c1ccccc1)(COC(=O)c1ccccc1)COC(=O)c1ccccc1)c1ccccc1,inactive,–,inactive,inactive,inactive,inactive,inactive,inactive,–,–,–,inactive,inactive,–,inactive,inactive,–,–,–,–
CCc1oc2ccccc2c1C(=O)c1cc(Br)c(O)c(Br)c1,inactive,–,inactive,inactive,inactive,inactive,inactive,–,inactive,–,inactive,inactive,inactive,inactive,–,inactive,–,–,–,–
CCCCCCCC/C=C/CCCCCCCC1=NCCN1CCO,inactive,–,inactive,–,inactive,54.5 µM (active),61.1 µM (active),27.3 µM (active),–,–,–,–,–,54.5 µM (active),–,–,54.5 µM (active),inactive,–,–
O=[N+]([O-])c1cc(Cl)c(Cl)c(Cl)c1Cl,68.3 µM (active),–,inactive,24.2 µM (active),inactive,inactive,24.2 µM (active),inactive,–,inactive,–,inactive,inactive,inactive,–,inactive,–,–,–,–
OCc1c[nH]c2ccccc12,inactive,–,inactive,inactive,inactive,30.6 µM (active),–,–,inactive,inactive,inactive,inactive,–,–,–,inactive,–,–,–,–
O=C(Oc1cccc2cccnc12)c1ccccc1,inactive,–,–,1.5 µM (active),inactive,inactive,inactive,10.6 µM (active),inactive,inactive,inactive,inactive,–,–,inactive,inactive,–,–,–,–
Oc1cccc2cc3cccc(O)c3c(O)c12,inactive,–,inactive,inactive,inactive,inactive,–,inactive,–,–,–,inactive,inactive,inactive,–,inactive,–,–,–,–
CC[C@H](c1ccc(O)cc1)[C@@H](CC)c1ccc(O)cc1,–,48.6 µM (active),inactive,54.5 µM (active) and inactive,inactive,7.7 µM (active),inactive,48.6 µM (active) and inactive,4.3 nM (active) and 8.4 nM (active),–,inactive,inactive,48.6 µM (active) and inactive,–,0.0011 µM (active),–,–,–,inactive,15.4 µM (active) and 26.6 µM (active)
Cc1[nH]cnc1C[C@H]1CCc2c(C)c3ccccc3n2C1=O,inactive,–,inactive,–,inactive,18.9 µM (active),–,4.74 µM (active),–,inactive,–,inactive,–,–,inactive,–,29.9 µM (active),–,–,–
CCc1cc(SCc2sc(-c3ccc(C(F)(F)F)cc3)nc2CN2CCN(c3ccc(OC)cc3)CC2)ccc1OCC(=O)O,inactive,–,inactive,–,inactive,–,43.3 µM (active),4.33 µM (active),–,inactive,–,24.3 µM (active),inactive,–,inactive,–,5.45 µM (active),–,–,–
C=CC(=O)OCCn1c(=O)n(CCOC(=O)C=C)c(=O)n(CCOC(=O)C=C)c1=O,48.6 µM (active),–,inactive,10.9 µM (active),inactive,5.45 µM (active),21.7 µM (active),–,–,inactive,–,–,21.7 µM (active),–,–,inactive,–,–,–,–
CC1=C(C(=O)OC(C)C)C(c2cccc([N+](=O)[O-])c2)C(C(=O)OC2CN(C(c3ccccc3)c3ccccc3)C2)=C(N)N1 (configuration not stated),inactive,–,inactive,23.7 µM (active),inactive,29.8 µM (active),–,29.8 µM (active),inactive,inactive,inactive,inactive,26.6 µM (active),–,–,inactive,16.8 µM (active),–,–,–
CCCCCCCCCCCCCCCC(=O)OC[C@H](O)[C@H]1OC(=O)C(O)=C1O,–,inactive,inactive,inactive,inactive,inactive,inactive,43.3 µM (active),inactive,inactive,inactive,inactive,inactive,–,–,inactive,–,inactive,inactive,inactive
O=C(NOCC1CC1)c1ccc(F)c(F)c1Nc1ccc(I)cc1Cl,inactive,–,inactive,inactive,inactive,13.3 µM (active),29.8 µM (active),–,inactive,–,inactive,inactive,inactive,inactive,inactive,–,8.41 µM (active),inactive,–,–
NC(=NCCCCCCN=C(N)/N=C(\N)Nc1ccc(Cl)cc1)/N=C(\N)Nc1ccc(Cl)cc1,inactive,–,inactive,48.1 µM (active) and 24.8 µM (active) and 54.2 µM (active),inactive,21.5 µM (active) and 27.2 µM (active) and 19.2 µM (active),62.2 µM (active) and 60.8 µM (active) and inactive,–,–,–,inactive,44.1 µM (active) and 60.8 µM (active) and inactive,60.6 µM (active) and 43 µM (active) and inactive,60.6 µM (active) and 48.3 µM (active) and 44.1 µM (active),–,inactive,–,–,–,–
